Measurements reported in publication PMC3218832.

What was measured:
Assay in all cases: protein binding microarray; high values mean tight binding
Details in all cases: dsDNA, one strand shown
[1] = target: RELARELA (p65 homodimer) (Homo sapiens, UniProt Q04206 1-307)
[2] = target: p50p50 homodimer (Homo sapiens, UniProt P19838 7-356)
[3] = target: T1, p52p52 homodimer (Homo sapiens, UniProt Q00653 4-332)
T1 sequence: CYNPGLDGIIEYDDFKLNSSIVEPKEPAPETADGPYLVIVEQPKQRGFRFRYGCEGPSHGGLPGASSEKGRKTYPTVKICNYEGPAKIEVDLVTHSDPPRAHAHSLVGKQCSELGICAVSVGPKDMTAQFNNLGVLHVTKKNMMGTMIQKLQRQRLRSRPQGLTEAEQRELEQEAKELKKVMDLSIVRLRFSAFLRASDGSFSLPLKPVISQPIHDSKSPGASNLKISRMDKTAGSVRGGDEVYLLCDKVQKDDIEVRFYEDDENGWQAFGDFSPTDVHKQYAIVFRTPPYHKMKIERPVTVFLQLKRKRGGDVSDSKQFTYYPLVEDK

[4] = target: RELA (p65) subunit of heterodimer;p50 subunit (Homo sapiens;Homo sapiens, UniProt Q04206;P19838 1-307;7-356)
[5] = target: RELA (p65) subunit of heterodimer;p52 subunit (Homo sapiens;Homo sapiens, UniProt Q04206;Q00653 1-307;4-332)
[6] = target: RELB subunit;p50 subunit (Homo sapiens;Homo sapiens, UniProt Q01201;P19838 120-401;7-356)
[7] = target: T2, RELB subunit;p52 subunit (Homo sapiens;Homo sapiens, UniProt Q01201;Q00653 120-401;4-332)
T2 sequence 1: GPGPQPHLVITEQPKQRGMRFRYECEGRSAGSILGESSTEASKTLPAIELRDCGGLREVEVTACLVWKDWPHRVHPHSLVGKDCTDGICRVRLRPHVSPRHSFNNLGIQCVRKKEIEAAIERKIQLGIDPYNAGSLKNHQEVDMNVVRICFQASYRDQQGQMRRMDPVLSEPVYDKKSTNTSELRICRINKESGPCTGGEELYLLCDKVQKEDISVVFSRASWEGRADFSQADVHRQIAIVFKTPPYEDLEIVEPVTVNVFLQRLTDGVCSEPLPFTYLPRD
T2 sequence 2: T1 sequence

[8] = target: C-Rel subunit;p50 subunit (Homo sapiens;Homo sapiens, UniProt Q04864;P19838 1-285;7-356)
[9] = target: T3, C-Rel subunit;p52 subunit (Homo sapiens;Homo sapiens, UniProt Q04864;Q00653 1-285;4-332)
T3 sequence 1: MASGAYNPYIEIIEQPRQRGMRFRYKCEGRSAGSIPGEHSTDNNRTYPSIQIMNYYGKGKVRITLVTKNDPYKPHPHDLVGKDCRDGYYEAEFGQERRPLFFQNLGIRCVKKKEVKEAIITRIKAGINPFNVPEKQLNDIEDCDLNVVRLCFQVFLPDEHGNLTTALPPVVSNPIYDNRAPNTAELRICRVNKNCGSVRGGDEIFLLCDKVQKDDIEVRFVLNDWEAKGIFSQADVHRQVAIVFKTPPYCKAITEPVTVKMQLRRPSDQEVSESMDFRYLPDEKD
T3 sequence 2: T1 sequence

p50p50 homodimer, sequence (P19838 7-356): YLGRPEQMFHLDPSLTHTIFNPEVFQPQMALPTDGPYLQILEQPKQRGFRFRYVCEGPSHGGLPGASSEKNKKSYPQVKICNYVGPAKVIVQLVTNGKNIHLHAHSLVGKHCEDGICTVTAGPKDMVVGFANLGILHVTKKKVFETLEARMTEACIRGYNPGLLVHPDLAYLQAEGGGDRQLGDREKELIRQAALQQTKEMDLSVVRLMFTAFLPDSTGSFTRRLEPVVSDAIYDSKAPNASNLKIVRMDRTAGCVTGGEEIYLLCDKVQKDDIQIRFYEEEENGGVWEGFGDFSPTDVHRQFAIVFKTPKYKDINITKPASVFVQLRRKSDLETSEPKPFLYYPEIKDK
RELA (p65) subunit of heterodimer;p50 subunit, sequence (Q04206 1-307, chain 1 of 2): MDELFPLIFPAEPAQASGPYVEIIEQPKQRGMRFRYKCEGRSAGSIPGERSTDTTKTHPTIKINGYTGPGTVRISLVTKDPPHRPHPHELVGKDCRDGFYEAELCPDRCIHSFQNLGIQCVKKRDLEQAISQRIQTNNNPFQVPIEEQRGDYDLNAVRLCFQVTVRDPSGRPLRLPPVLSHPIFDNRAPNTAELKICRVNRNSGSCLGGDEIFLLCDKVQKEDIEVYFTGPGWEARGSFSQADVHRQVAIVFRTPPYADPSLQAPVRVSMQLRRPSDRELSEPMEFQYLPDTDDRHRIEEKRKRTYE
RELA (p65) subunit of heterodimer;p50 subunit, sequence (P19838 7-356, chain 2 of 2): as the sequence (P19838 7-356) above
RELARELA (p65 homodimer), sequence (Q04206 1-307): as the sequence (Q04206 1-307, chain 1 of 2) above

Sequence | binding signal [1] | binding signal [2] | binding signal [3] | binding signal [4] | binding signal [5] | binding signal [6] | binding signal [7] | binding signal [8] | binding signal [9]
CGAGGAATCCT | -0.235 z-score | -1.18 z-score | -0.504 z-score | -0.879 z-score | -0.8 z-score | -1.08 z-score | -0.975 z-score | -0.824 z-score | -0.613 z-score
CAGTAGGTCCC | 0.28 z-score | -0.303 z-score | -0.0746 z-score | -0.34 z-score | -0.347 z-score | 0.0687 z-score | -0.117 z-score | -0.43 z-score | -0.438 z-score
CGAAATCCCCC | 1.7 z-score | 1.64 z-score | 2.27 z-score | 2.33 z-score | 2.13 z-score | 2.58 z-score | 2.42 z-score | 1.83 z-score | 2.36 z-score
AAGGAGCTCCC | -0.693 z-score | -0.999 z-score | -0.562 z-score | -0.64 z-score | -0.893 z-score | -0.741 z-score | -0.874 z-score | -0.927 z-score | -0.843 z-score
CAGTTCTCCCT | 0.501 z-score | 1.08 z-score | 0.65 z-score | 0.838 z-score | 0.551 z-score | 1.22 z-score | 1.11 z-score | 0.63 z-score | 0.344 z-score
CAGGGTCCCCC | -0.42 z-score | 0.876 z-score | 0.451 z-score | 1.23 z-score | 0.881 z-score | 1.22 z-score | 1.39 z-score | 0.998 z-score | 0.408 z-score
CAATTGCTCCC | -0.396 z-score | -0.852 z-score | -0.46 z-score | -0.685 z-score | -0.589 z-score | -0.487 z-score | -0.531 z-score | -0.849 z-score | -0.604 z-score
GAGGACGTCCC | 0.381 z-score | 0.144 z-score | 0.388 z-score | 0.0977 z-score | 0.262 z-score | 0.14 z-score | 0.0168 z-score | 0.15 z-score | 0.205 z-score
GGAGATATCCT | -0.481 z-score | -1.23 z-score | -0.703 z-score | -0.874 z-score | -0.798 z-score | -1.04 z-score | -0.872 z-score | -1.35 z-score | -0.82 z-score
CAGTACGCCCT | -0.311 z-score | -1.79 z-score | -0.678 z-score | -0.914 z-score | -0.662 z-score | -0.89 z-score | -0.84 z-score | -1.25 z-score | -0.761 z-score
GAAAGTGTCCT | 0.0215 z-score | -1.58 z-score | -0.464 z-score | -0.843 z-score | -0.45 z-score | -0.858 z-score | -0.525 z-score | -0.958 z-score | -0.375 z-score
CGGAGGCCCCC | -1.02 z-score | 0.282 z-score | -0.0558 z-score | 0.494 z-score | 0.175 z-score | -0.0407 z-score | 0 z-score | 0.165 z-score | 0.393 z-score
AGAGATTTCCT | 0.344 z-score | -0.498 z-score | -0.5 z-score | -0.403 z-score | -0.389 z-score | -0.762 z-score | -0.49 z-score | -0.209 z-score | -0.443 z-score
CAAAATGCCCT | 0.196 z-score | -0.106 z-score | -0.35 z-score | -0.0537 z-score | -0.15 z-score | -0.464 z-score | -0.38 z-score | -0.13 z-score | -0.0299 z-score
GGGAATCTCCT | 2.57 z-score | 0.441 z-score | 1.08 z-score | 0.896 z-score | 0.912 z-score | 0.367 z-score | 0.827 z-score | 0.987 z-score | 1.35 z-score
AGAATGCTCCC | -0.506 z-score | -0.551 z-score | -0.418 z-score | -0.467 z-score | -0.621 z-score | -0.576 z-score | -0.823 z-score | -0.92 z-score | -0.456 z-score
CGGGACCCCCT | -0.322 z-score | 1.2 z-score | 0.855 z-score | 1.01 z-score | 0.923 z-score | 1.13 z-score | 1.36 z-score | 0.895 z-score | 0.632 z-score
CAAAGGCTCCT | -0.998 z-score | -1.36 z-score | -0.784 z-score | -1.16 z-score | -1.16 z-score | -1.21 z-score | -1.07 z-score | -1.99 z-score | -1.13 z-score
AAGGTCCCCCC | -0.0871 z-score | 1.12 z-score | 0.844 z-score | 1.52 z-score | 1.1 z-score | 1.51 z-score | 1.74 z-score | 1.34 z-score | 0.964 z-score
AAAGAAGTCCT | -0.118 z-score | -0.972 z-score | -0.456 z-score | -0.815 z-score | -0.873 z-score | -0.926 z-score | -0.875 z-score | -0.558 z-score | -0.645 z-score
GAGGGATTCCT | 0.218 z-score | 0.321 z-score | 0.87 z-score | 0.254 z-score | 0.589 z-score | 0.159 z-score | 0.491 z-score | 0.376 z-score | 0.538 z-score
GAGTGCGTCCT | -0.395 z-score | -1.33 z-score | -0.581 z-score | -0.981 z-score | -0.769 z-score | -0.991 z-score | -0.844 z-score | -1.14 z-score | -0.662 z-score
GAGTATATCCT | -0.264 z-score | -1.06 z-score | -0.578 z-score | -0.876 z-score | -0.768 z-score | -1 z-score | -0.866 z-score | -1.36 z-score | -0.891 z-score
GGAATATCCCT | 2.04 z-score | 0.687 z-score | 1.23 z-score | 1.41 z-score | 1.36 z-score | 0.471 z-score | 1.04 z-score | 0.979 z-score | 1.6 z-score
CGGAGGTTCCC | 1.2 z-score | -0.355 z-score | -0.258 z-score | 0.387 z-score | -0.0508 z-score | -0.291 z-score | -0.115 z-score | 0.126 z-score | -0.0163 z-score
GGAGTGACCCC | -0.389 z-score | -0.505 z-score | -0.461 z-score | -0.353 z-score | -0.178 z-score | -0.399 z-score | -0.304 z-score | -0.367 z-score | -0.254 z-score
CAAATTCCCCC | 2.31 z-score | 1.64 z-score | 2.63 z-score | 2.41 z-score | 2.32 z-score | 2.69 z-score | 2.35 z-score | 1.89 z-score | 2.65 z-score
GGAAGTTTCCC | 2.98 z-score | 0.874 z-score | 1.24 z-score | 1.47 z-score | 1.22 z-score | 0.959 z-score | 1.03 z-score | 1.36 z-score | 1.15 z-score
AGGATTGTCCT | 0.256 z-score | -1.5 z-score | -0.541 z-score | -0.736 z-score | -0.766 z-score | -0.86 z-score | -0.821 z-score | -1.01 z-score | -0.483 z-score
CGAGTTGCCCC | 0.677 z-score | 0.0517 z-score | -0.0293 z-score | 0.542 z-score | 0.31 z-score | 0.428 z-score | 0.407 z-score | 0.855 z-score | 0.564 z-score
